{"source": "paper PMC6602471", "note": "The full ranking holds about 1,300 sequences; the median of “log fluorescence intensity” is about 8.9, and the highest 2% start at about 13. The entries come from a sample that favours the highest values as a whole."}
{"molecular_target": "T1, ELK1 (Homo sapiens, UniProt P19419 1-428)", "T1 sequence": "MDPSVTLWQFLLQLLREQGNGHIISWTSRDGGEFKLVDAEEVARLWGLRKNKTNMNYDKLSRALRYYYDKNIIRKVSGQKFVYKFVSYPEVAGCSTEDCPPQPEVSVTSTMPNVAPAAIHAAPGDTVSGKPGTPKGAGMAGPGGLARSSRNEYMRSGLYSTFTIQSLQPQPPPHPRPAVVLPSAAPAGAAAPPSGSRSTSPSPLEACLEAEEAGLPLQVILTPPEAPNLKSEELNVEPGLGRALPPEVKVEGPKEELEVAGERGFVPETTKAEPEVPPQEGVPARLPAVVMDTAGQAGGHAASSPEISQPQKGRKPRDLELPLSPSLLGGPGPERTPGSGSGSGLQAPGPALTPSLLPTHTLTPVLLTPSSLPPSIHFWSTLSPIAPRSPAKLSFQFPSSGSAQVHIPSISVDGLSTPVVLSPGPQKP", "assay": "custom PBM; custom protein-binding microarray; buffer, salt, pH and temperature not stated; high values mean tight binding", "conditions": "dsDNA, one strand shown"}
{"sequence": "CGGAAGTGTTGTAAACGTCGGATATCCGGTTCTTCTGTCTTGATTCGCTTGACGCTGCTG", "binding signal": "12 log fluorescence intensity"}
{"sequence": "CACAATTTTTACAGTAATGTAGCACGCGTAATTCCTGTCTTGATTCGCTTGACGCTGCTG", "binding signal": "8.98 log fluorescence intensity"}
{"sequence": "CGGAAGTGTCGTAAACGTCGGATATCCGGTTCTTATGTCTTGATTCGCTTGACGCTGCTG", "binding signal": "12.4 log fluorescence intensity"}
{"sequence": "CGGAAGTATCGTAAACGTCGGATATCCGGTTCTTCTGTCTTGATTCGCTTGACGCTGCTG", "binding signal": "12 log fluorescence intensity"}
{"sequence": "CGGAAGGGTCGTAAACGTCGGATATCCGGTTCTTCTGTCTTGATTCGCTTGACGCTGCTG", "binding signal": "12.1 log fluorescence intensity"}
{"sequence": "TCCGGCTCCCAGCTCCACCCACTTCAGGCCTTGTAGGTCTTGATTCGCTTGACGCTGCTG", "binding signal": "8.92 log fluorescence intensity"}
{"sequence": "TCCGGCTACCAGCTCCACCCAATTCAGGCCTTGTAGGTCTTGATTCGCTTGACGCTGCTG", "binding signal": "8.93 log fluorescence intensity"}
{"sequence": "TAAAGGGAAGACGGGTGTGGTAGTTCCGGGTATTAAGTCTTGATTCGCTTGACGCTGCTG", "binding signal": "11.2 log fluorescence intensity"}
{"sequence": "GGAAAAAGGCCCAGGGTAACACCGCAAGTGGGCTTAGTCTTGATTCGCTTGACGCTGCTG", "binding signal": "8.91 log fluorescence intensity"}
{"sequence": "CTGGGACATGACCCAACTCTGCCACGTGGGTCGTTTGTCTTGATTCGCTTGACGCTGCTG", "binding signal": "8.96 log fluorescence intensity"}
{"sequence": "TCCGGCTATCAGCTCCACCCACTTCAGGCCTTGTAGGTCTTGATTCGCTTGACGCTGCTG", "binding signal": "9.1 log fluorescence intensity"}
{"sequence": "GCTGCTGCGTTGCATACCCCACCGGATGTGACCCCGGTCTTGATTCGCTTGACGCTGCTG", "binding signal": "10.1 log fluorescence intensity"}
{"sequence": "TATTAATTTCTGCCCTTATTCGCACGTGCCATAACAGTCTTGATTCGCTTGACGCTGCTG", "binding signal": "8.91 log fluorescence intensity"}
{"sequence": "TCCGGCTACCAGCGCCACCCACTTCAGGCCTTGTAGGTCTTGATTCGCTTGACGCTGCTG", "binding signal": "8.91 log fluorescence intensity"}
{"sequence": "GTGTATAGGATCCCATCCAACACACGTGTTAATATGGTCTTGATTCGCTTGACGCTGCTG", "binding signal": "8.92 log fluorescence intensity"}
{"sequence": "CGGAAGTGTCCTAAACGTCGGATATCCGGTTCTTCTGTCTTGATTCGCTTGACGCTGCTG", "binding signal": "12.4 log fluorescence intensity"}
{"sequence": "CACAATTTTTACAGTAATTTAGCACGCGTAACTCCTGTCTTGATTCGCTTGACGCTGCTG", "binding signal": "8.93 log fluorescence intensity"}
{"sequence": "GGAAAAAGGCCCAGGGTAACACCGGAAGTGGGCGTAGTCTTGATTCGCTTGACGCTGCTG", "binding signal": "10.9 log fluorescence intensity"}
{"sequence": "TAAAGGGAAGACGGTTGTGGTAGTTCCGCGTATTAAGTCTTGATTCGCTTGACGCTGCTG", "binding signal": "9.44 log fluorescence intensity"}
{"sequence": "TGTCGGGCAAGGGAATGTAGATCACGTGAATGAAAAGTCTTGATTCGCTTGACGCTGCTG", "binding signal": "9.09 log fluorescence intensity"}
{"sequence": "TAAAGGGAAGACGGTTGTGGTAGGTCCGGGTATTAAGTCTTGATTCGCTTGACGCTGCTG", "binding signal": "8.98 log fluorescence intensity"}
{"sequence": "TAAAGGGAAGACGGTTGTGGTAGATCCGGGTATTAAGTCTTGATTCGCTTGACGCTGCTG", "binding signal": "9.61 log fluorescence intensity"}
{"sequence": "TGTCGGGTAAGGGAATGTAGATCACGTGAATGAAGAGTCTTGATTCGCTTGACGCTGCTG", "binding signal": "9.1 log fluorescence intensity"}
{"sequence": "CACAATTTGTACAGTAATGTAGCACGCGTAACTCCTGTCTTGATTCGCTTGACGCTGCTG", "binding signal": "8.91 log fluorescence intensity"}
{"sequence": "CGGAAGTGTCGTAAACGTCGGATATCCGGTTCATCTGTCTTGATTCGCTTGACGCTGCTG", "binding signal": "12.6 log fluorescence intensity"}
{"sequence": "CAGCATAGGACTTCTTCCCTGAAGAAATTGATAACCGTCTTGATTCGCTTGACGCTGCTG", "binding signal": "8.96 log fluorescence intensity"}
{"sequence": "GGAAAAAGGCCCAGGGTAACACCGGAAGTGGCCTTAGTCTTGATTCGCTTGACGCTGCTG", "binding signal": "10.9 log fluorescence intensity"}
{"sequence": "CAGCATAGGACTTCTTCCCTGAAGCAGTTGATAACCGTCTTGATTCGCTTGACGCTGCTG", "binding signal": "8.98 log fluorescence intensity"}
{"sequence": "GGAAAAAGGCCCAGGGTTACACCGGAAGTGGGCTTAGTCTTGATTCGCTTGACGCTGCTG", "binding signal": "11 log fluorescence intensity"}
{"sequence": "TGTCAGGTAAGGGAATGTAGATCACGTGAATGAAAAGTCTTGATTCGCTTGACGCTGCTG", "binding signal": "8.9 log fluorescence intensity"}
{"sequence": "TACTGACTTATATATGCGAATGCACATGAATAGAACGTCTTGATTCGCTTGACGCTGCTG", "binding signal": "8.92 log fluorescence intensity"}
{"sequence": "CGGAAGTGTCGTCAACGTCGGATATCCGGTTCTTCTGTCTTGATTCGCTTGACGCTGCTG", "binding signal": "12.6 log fluorescence intensity"}
{"sequence": "CGGAAGTGTCGTTAACGTCGGATATCCGGTTCTTCTGTCTTGATTCGCTTGACGCTGCTG", "binding signal": "12.6 log fluorescence intensity"}
{"sequence": "GTAAAAAGGCCCAGGGTAACACCGGAAGTGGGCTTAGTCTTGATTCGCTTGACGCTGCTG", "binding signal": "10.9 log fluorescence intensity"}
{"sequence": "CACAATTTTTACAGTAATGTAGCACGCGTTACTCCTGTCTTGATTCGCTTGACGCTGCTG", "binding signal": "9.11 log fluorescence intensity"}
{"sequence": "CAGTATAGGACTTCTTCCCTGAAGCAATTGATAACCGTCTTGATTCGCTTGACGCTGCTG", "binding signal": "8.93 log fluorescence intensity"}
{"sequence": "CGGAAGTGTCGTAAACGTCGGATATCCGGTTCTCCTGTCTTGATTCGCTTGACGCTGCTG", "binding signal": "12.6 log fluorescence intensity"}
{"sequence": "CGGAAGTGTCGTAAACGTCGGATATCCGGTTATTCTGTCTTGATTCGCTTGACGCTGCTG", "binding signal": "12.5 log fluorescence intensity"}
{"sequence": "CGGAAGTGCCGTAAACGTCGGATATCCGGTTCTTCTGTCTTGATTCGCTTGACGCTGCTG", "binding signal": "12.5 log fluorescence intensity"}
{"sequence": "GATGAATTTCTGCCCTTATTCGCACGTGCCATAACAGTCTTGATTCGCTTGACGCTGCTG", "binding signal": "8.9 log fluorescence intensity"}
{"sequence": "CGGAAGTGTCGGAAACGTCGGATATCCGGTTCTTCTGTCTTGATTCGCTTGACGCTGCTG", "binding signal": "13.5 log fluorescence intensity"}
{"sequence": "GCTGCTGCGGTGCCTACCCCACCGGATGTGACCCCGGTCTTGATTCGCTTGACGCTGCTG", "binding signal": "10.3 log fluorescence intensity"}
{"sequence": "CGGAAGTGTCGTAGACGTCGGATATCCGGTTCTTCTGTCTTGATTCGCTTGACGCTGCTG", "binding signal": "12.3 log fluorescence intensity"}
{"sequence": "CTGGGATTTGACCCAACTCTGCCACGTGGGTCGTTTGTCTTGATTCGCTTGACGCTGCTG", "binding signal": "9.02 log fluorescence intensity"}
{"sequence": "GCTGCTGCGGTGCATACCCCACCGGATGTGACCTCGGTCTTGATTCGCTTGACGCTGCTG", "binding signal": "10.1 log fluorescence intensity"}
{"sequence": "TAAAGGGAAGATGGTTGTGGTAGTTCCGGGTATTAAGTCTTGATTCGCTTGACGCTGCTG", "binding signal": "10.9 log fluorescence intensity"}
{"sequence": "CGGAAGTGTCGTAAACGTCGGATATGCGGTTCTTCTGTCTTGATTCGCTTGACGCTGCTG", "binding signal": "9.16 log fluorescence intensity"}
{"sequence": "CGGAAGTGTCGTAAACGTTGGATATCCGGTTCTTCTGTCTTGATTCGCTTGACGCTGCTG", "binding signal": "11.4 log fluorescence intensity"}
{"sequence": "GTGTATGGGATCCCATCCAACACACGTGTTAAAATGGTCTTGATTCGCTTGACGCTGCTG", "binding signal": "9.12 log fluorescence intensity"}
{"sequence": "CACAATTTTTACAGTAATGTAGCACGCGGAACTCCTGTCTTGATTCGCTTGACGCTGCTG", "binding signal": "8.97 log fluorescence intensity"}
{"sequence": "TGTCGGGTAAGGAAATGTAGATCACGTGAATGAAAAGTCTTGATTCGCTTGACGCTGCTG", "binding signal": "8.91 log fluorescence intensity"}
{"sequence": "CGTAAGTGTCGTAAACGTCGGATATCCGGTTCTTCTGTCTTGATTCGCTTGACGCTGCTG", "binding signal": "12.4 log fluorescence intensity"}
